60 compounds from PubChem BioAssay AID504444 (National Center for Advancing Translational Sciences (NCATS), 2011) can be followed below.

Among all 360,000 compounds or so, about 7,500 (2.1%) were called active. Roughly 20% stayed inconclusive and do not appear here. Calls follow the shape of the dose curve; as a rule, active = well fitted inhibition curve with a large enough effect; inconclusive = small, poorly fitted or top-dose-only effect, or effect the other way; inactive = flat fitted curve, though single readings scatter. The entries come from a sample that favours actives as a whole.
% is scaled to controls: 0 for no effect and ±100 for the full control effect; potency is read from the fitted curve at half-maximal effect.

The nature of the test: Nrf2 qHTS screen for inhibitors. Also: nearly all actives have a fitted effect of over 60% in size. Conditions: A549 ARE-Fluc reporter, luciferase luminescence, 18-24 h; series mostly up to 46 µM; activity change, negative = inhibition: at the top concentration. The procedure, abridged:
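A549 ARE_Fluc cells, 5000/well, 5% FBS OPTI-MEM; compounds in dose-response, 18-24 h at 37 °C/5% CO2; CellTiter-Fluor viability read (Ex 405/Em 525), then BugLite luciferase luminescence = Nrf2 activity.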
`Oc1ccc(/C=C/c2c(F)cccc2F)c2cccnc12`: the “activity change, negative = inhibition” value was 1.37% (inactive). On to `CCCNC(=O)C(CC)n1nc(CC)n2c(cc3oc(C)cc32)c1=O` (stereo not given), for which the “activity change, negative = inhibition” value is -22.5% (inactive). The same measure, in the same setting: the same measure for `COc1ccc(CN2CCN(C(=O)c3cc(C4CC4)nn3-c3ccccc3)CC2)cc1F`: -18.2% (inactive); for `C/C=C/c1ccc(OCC(=O)NNC(=O)CN(C)S(=O)(=O)c2ccc(C)cc2)c(OC)c1`: 2.15% (inactive).

With `Cc1nc2ccccc2c(C(=O)O)c1-c1ccccn1`, the “activity change, negative = inhibition” value was 0.203% (inactive). With `O=C1C=C(c2cccc(Cl)c2)C[C@@H](c2ccc(F)cc2)C1`, the “activity change, negative = inhibition” value was -1.21% (inactive).

As for `COc1ccc(C(CNC(=O)c2cccc(S(=O)(=O)Nc3ccccc3Cl)c2)N2CCOCC2)cc1` (stereo not given), the Potency was 18.4 µM (active). Still for that read-out and setting: with `Cc1cccc(N2CCN(C(=O)CCS(=O)(=O)c3ccc4c(c3)NC(=O)C(C)S4)CC2)c1C` (stereo not given) the figure was 2.59 µM (active). Take `Cc1ccc(C)c(N2CCN(C(=O)Cn3nc(C)c4sc5ccccc5c4c3=O)CC2)c1`: the “activity change, negative = inhibition” value was -25.7% (inactive). `COc1ccc(OC)c(/C=C/C(=O)c2ccc3c(c2)OCO3)c1`: the “activity change, negative = inhibition” value was -2.43% (inactive). On the same count and under the same terms, the same measure for `COc1ccc(N(C)S(=O)(=O)c2cccc3nsnc23)cc1`: -6.36% (inactive); for `O=C(NNS(=O)(=O)c1ccc(F)cc1)c1ccc([N+](=O)[O-])cc1Cl`: 5.13% (inactive).

As for `O=C(Cc1ccc(NC(=O)C2CCCN(C(=O)C3CCCCC3)C2)cc1)Nc1cccc(C(=O)N2CCCCC2)c1` (stereo not given), the “activity change, negative = inhibition” value is -0.45% (inactive). As to `Cc1ccc(NC(=O)c2cccc(S(=O)(=O)N3CCCc4ccccc43)c2)nc1`, the Potency was 10.3 µM (active).

On to `O=[N+]([O-])c1cc(S(=O)(=O)Nc2cccc(Cl)c2)ccc1N=Nc1c(O)[nH]c2ccccc12`, for which the Potency was 20.6 µM (active).

On to `COc1ccccc1NC(=O)c1oc2ccccc2c1NC(=O)C(C)C`, for which the “activity change, negative = inhibition” value was -28.5% (inactive). `CC1CC(C)CN(S(=O)(=O)c2ccc(C(=O)NN3CCOCC3)cc2)C1` (stereo not given): the “activity change, negative = inhibition” value was -13.9% (inactive). For `Cn1nc(-c2ccccc2)c(CSc2cccc(Cl)c2)c1Cl`, the Potency entry is “inactive”. Same read-out and setting: with `CCc1ccc(CN(C)C(=O)CCc2nnc(-c3ccc(-c4ccccc4)cc3)o2)nc1` the figure was 18.4 µM (active). Consider `COc1ccc(S(=O)(=O)N2CCOCC2)cc1NC(=O)CSc1nnc(NC2CC2)s1`, for which the “activity change, negative = inhibition” value was -0.078% (inactive). Still for that read-out and setting: with `O=C(NCC1(N2CCCCC2)CCCCC1)c1cccc(S(=O)(=O)Nc2ccccc2Cl)c1` the figure was -12.6% (inactive); with `O=[N+]([O-])c1ccccc1/C=C/CN1CCC(O)CC1`, -10.8% (inactive). As to `Cn1c(SCC(=O)N2CCCc3ccccc32)nc2ccccc2c1=O`, the Potency is 18.4 µM (active). As for `CS(=O)(=O)N(CC(=O)N1CCCC1)Cc1ccccc1`, the “activity change, negative = inhibition” value is 0.0838% (inactive). Same read-out and setting: with `COC(=O)c1ccccc1NC(=O)c1cnn(-c2ccc(F)cc2)c1-n1cccc1` the figure was 29.2% (inactive). On the same count and under the same terms, the same measure for `Cc1ccc(C)n1-c1nnc(N2CCC(C(=O)NCc3ccc(F)cc3)CC2)s1`: 0.0316% (inactive); for `Cc1ccc(S(=O)(=O)NCC2CCC(C(=O)N3CCOCC3)CC2)cc1` (stereo not given): 2.72% (inactive); for `CCS(=O)(=O)c1nc(S(=O)(=O)c2ccc(C)cc2)c(NCc2ccc(Cl)cc2)s1`: -1.83% (inactive). Same read-out and setting: with `CCC(=O)OCCNc1nc(-c2ccccc2)nc2ccccc12` the figure was 10.9% (inactive).

For `Cn1c(=O)c2c(nc(NCCc3ccccc3)n2Cc2ccccc2)n(C)c1=O`, the Potency is 14.6 µM (active).

For `CCN(CC)S(=O)(=O)c1cc(C(=O)Nc2cc(S(=O)(=O)N3CCOCC3)ccc2N2CCCC2)ccc1F`, the “activity change, negative = inhibition” value was 2.43% (inactive). Still for that read-out and setting: with `OCCNc1ncnc2oc(-c3ccco3)c(-c3ccco3)c12` the figure was 3.43% (inactive); with `OCC(O)C1OCOC(C(O)CO)C1O` (stereo not given), -10.3% (inactive). As to `CN(C)CCCN(C(=O)c1ccc(S(=O)(=O)N2CCCCCC2)cc1)c1nc2cc3c(cc2s1)OCCO3`, the “activity change, negative = inhibition” value is 18.3% (inactive). On to `Cc1nc2ccccc2c(-c2ccccc2)c1C(=O)c1ccccc1`, for which the Potency is 23.1 µM (active). Still for that read-out and setting: with `Cc1ccccc1-c1cc(C(=O)NCc2cccs2)n(CC2CC(c3cccnc3)=NO2)n1` (stereo not given) the figure was 20.6 µM (active).

With `Cc1nc2ccc(NC(=O)c3cccc(S(=O)(=O)N4CCOCC4)c3)cc2s1`, the Potency was 18.4 µM (active). On to `CCCCCCn1nnc2sc(-c3ccccc3)cc2c1=O`, for which the “activity change, negative = inhibition” value is 12.6% (inactive). As to `COc1ccc(C(=O)COC(=O)CN2C(=O)C3CC=CCC3C2=O)c(OC)c1` (stereo not given), the “activity change, negative = inhibition” value was 1.38% (inactive). The same measure, in the same setting: with `Cc1ccc(C)c(-n2c(SCC(=O)O)nc3sc4c(c3c2=O)CCCC4)c1` the figure was -21% (inactive). The same measure, in the same setting: the same measure for `O=C(O)c1ccc(Cn2c(SCc3ccc(F)cc3)nc3ccncc32)cc1`: 5.55% (inactive); for `COc1ccc(C)cc1NC(=O)COCc1cc(-c2cccs2)on1`: -15.1% (inactive). For the compound `Cc1sc2ncn(CC(=O)N3CCN(c4ccc(F)cc4)CC3)c(=O)c2c1S(=O)(=O)N1CCN(c2ncccn2)CC1`, the “activity change, negative = inhibition” value is -18% (inactive).

On to `Cc1ccc(NS(=O)(=O)c2cc3c(cc2Br)NC(=O)CO3)cc1C`, for which the “activity change, negative = inhibition” value is -16.4% (inactive). Turning to `O=C(NCC1CCCCC1)c1cc(S(=O)(=O)N2CCCCC2)ccc1N1CCOCC1`, the “activity change, negative = inhibition” value was -13.3% (inactive).

As to `Cc1cccc(C(=O)OCC(=O)NC(C)C2CC3CCC2C3)c1O` (stereo not given), the “activity change, negative = inhibition” value is -2.64% (inactive). The same measure, in the same setting: the same measure for `CCCCCCCCNS(=O)(=O)CCNC1CCCCC1`: 17.5% (inactive); for `Cc1ccc(NC(=O)CCCNC(=O)c2ccc(Cl)cc2)cc1S(=O)(=O)N1CCOCC1`: -7.44% (inactive). For `O=C(NCCC1=CCCCC1)c1ccc2c(c1)N(Cc1ccccc1F)C(=O)c1ccccc1S2(=O)=O`, the “activity change, negative = inhibition” value was 17.8% (inactive). Regarding `CCc1nnc(NC(=O)C2CCCN2S(=O)(=O)c2ccccc2)s1` (stereo not given), the “activity change, negative = inhibition” value is -12.7% (inactive).

Consider `Cc1ccc(Nc2c(-c3ccc(Cl)cc3)nc3sccn23)c(C)c1`, for which the “activity change, negative = inhibition” value was 11.2% (inactive). The same measure, in the same setting: with `COc1ccc(-c2sc3ccc(OC)cc3c2C#Cc2ccccn2)cc1` the figure was 11.5% (inactive); with `CCC1([N+](=O)[O-])COC(c2ccc(C)cc2)OC1` (stereo not given), 8.27% (inactive). On the same count and under the same terms, the same measure for `Cc1cc(C)cc(NS(=O)(=O)c2cc3c(cc2C)NC(=O)CO3)c1`: 18.1% (inactive); for `CC(C)(C)n1nnnc1C(c1ccc(F)cc1)N1CCN(Cc2ccc3c(c2)OCO3)CC1` (stereo not given): -7.86% (inactive). Take `CC(C)(C)OC(=O)NNc1c2ccccc2nc2ccccc12`: the Potency is 23.1 µM (active).

In the case of `Cc1ccc(NC(=O)CSc2cccc3cccnc23)c(C)c1`, the “activity change, negative = inhibition” value is 0.544% (inactive).

For the compound `Cc1ccc(Cl)cc1NC(=O)c1ccccn1`, the “activity change, negative = inhibition” value is 25.8% (inactive).

On to `O=C1C=C(c2ccnc3cc(Cl)ccc23)C[C@@H](c2ccc3c(c2)OCO3)C1`, for which the Potency was 9.2 µM (active). On to `O=C(Cc1ccccc1)Nc1cccc(NC(=O)c2ccccc2)c1`, for which the Potency is 25.9 µM (active).
